Compounds with a hit are over-represented: about 21% of the library has one in this group of screens.
ELG1 DNA repair = ELG1-dependent DNA repair inhibition; 2.3% of 330,000 active; Potency, µM (top dose mostly 46.1 µM), without a hit: at the top dose activity change, negative = inhibition, hits mostly inhibitors; HEK293T ELG1-luciferase reporter, luminescence, 16 h; DNA damage induced by 5-fluorouridine; further: potency means the concentration at half of the fitted maximal effect; nearly all actives have a fitted effect of over 55% in size
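Reporter activity after DNA damage by 5-fluorouridine is monitored. Compound-treated cells incubate 16 hr at 37 °C, then ONE-Glo is added for 30 min before luminescence reading.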
DT40 TDP1 CPT = DT40-hTDP1 cell growth loss with CPT. chicken DT40 Tdp1-/-;hTDP1 cells + 20 nM CPT, ATP luminescence, 48 h. Potency, µM (doses to about 46.2 µM), for inactives: at the highest dose activity change, negative = growth inhibition, usual class: inhibitors. 12% of 420,000 active. AID 686979; further: potency means the concentration at half of the fitted maximal effect; nearly all actives have a fitted effect of over 55% in size
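Chicken DT40 Tdp1-/- cells complemented with human TDP1, 400 cells/well, exposed to compounds plus 20 nM camptothecin for at least 48 h at 37 C; viability read as ATP content by CellTiter-Glo luminescence.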
Gal4-VP16 FLuc = counter-screen for ROR gamma inhibitors: Gal4-VP16 reporter. Drosophila S2 Gal4-VP16 UAS-luciferase, luminescence, 20 h. Potency, µM (titrated, usually from 53.6 µM), for the others: top-dose activity, negative = inhibition, actives largely listed as inhibitors. 3.5% of 310,000 active. AID 2546;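 further: Gal4-VP16 expression switched on by copper sulfate through the metallothionein promoter; potency means the concentration at half of the fitted maximal effect; nearly all actives have a fitted effect of over 50% in size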
RORgamma inh = ROR gamma (mouse) transcription inhibition. P51450. Drosophila S2 Gal4-RORgamma UAS-luciferase reporter, 20 h. Potency, µM (titrated, usually from 53.6 µM), for the others: at the top dose activity change, negative = inhibition, actives largely listed as inhibitors. 5.4% of 310,000 active; further: potency means the concentration at half of the fitted maximal effect; nearly all actives have a fitted effect of over 60% in size
Target sequence (P51450 whole entry, looked up, the tested form may be a part): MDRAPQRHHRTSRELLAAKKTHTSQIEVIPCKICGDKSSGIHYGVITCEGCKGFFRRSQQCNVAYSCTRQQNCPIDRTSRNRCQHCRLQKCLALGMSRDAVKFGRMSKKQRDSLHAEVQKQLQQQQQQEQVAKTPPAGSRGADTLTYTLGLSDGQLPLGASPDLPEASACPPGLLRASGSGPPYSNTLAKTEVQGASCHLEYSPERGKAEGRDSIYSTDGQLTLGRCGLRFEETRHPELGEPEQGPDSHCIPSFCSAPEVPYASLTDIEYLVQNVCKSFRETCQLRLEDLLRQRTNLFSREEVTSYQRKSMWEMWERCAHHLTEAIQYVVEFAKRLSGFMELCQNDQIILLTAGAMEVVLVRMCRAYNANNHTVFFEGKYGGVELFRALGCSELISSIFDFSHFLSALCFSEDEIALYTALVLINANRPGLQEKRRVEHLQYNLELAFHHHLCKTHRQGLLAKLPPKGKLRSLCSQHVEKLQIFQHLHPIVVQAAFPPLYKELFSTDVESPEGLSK
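Drosophila Schneider cells stably carrying a metallothionein-driven Gal4 DBD–ROR gamma fusion and a UAS-Photinus luciferase reporter were exposed to compound for 1 hr, then induced with copper sulfate (700 uM final) for 20 hr at ambient temperature before luminescence reading.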
IL-1B inflam inh = inhibitors of inflammasome signaling (IL-1 beta secretion); THP-1 LPS/ATP IL-1B secretion, AlphaLISA, 16 h; hits give low values; activity change, % at 57.5 µM; 4.7% of 360,000 active; in the data active means activity change below about -50%; inconclusive means mostly about -30% to -49%
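Secreted IL-1B measured by AlphaLISA bead assay after 16 h compound exposure of THP-1 cells; compounds (final up to 57.5 uM) added 1 h before LPS (250 ng/mL) and ATP (1.25 mM) stimulation; lower signal means less secretion.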
DT40 TDP1 no CPT = qHTS for Inhibitors of human tyrosyl-DNA phosphodiesterase 1 (TDP1): qHTS in cells in absence of CPT | DT40 Tdp1-/- hTDP1 cells, no CPT, ATP luminescence, 48 h | Potency, µM (titrated, usually from 46.2 µM), for the others: top-dose activity change, negative = growth inhibition, actives largely listed as inhibitors | 15% of 420,000 active; further: potency means the concentration at half of the fitted maximal effect; nearly all actives have a fitted effect of over 55% in size
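Compound effects on proliferation are scored in DT40 Tdp1-/-;hTDP1 cells in the absence of CPT. ATP levels (CellTiter-Glo luminescence) are recorded after a ≥48 hr, 37 °C incubation.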
Starred values were filed as active, the others as inactive; u = inconclusive; x = not tested or not shown; [ ] = dose if it differs, or a comment. Unless noted, the call rests on the fitted dose curve; in most records, active means well fitted curve in the direction sought with a large enough effect; inconclusive means small, poorly fitted or top-dose-only effect, or another doubt; inactive means no such curve, though single readings can be large; an effect the other way counts as inactive or inconclusive. On the % scale 0 is the no-effect control and ±100 the full control effect.

SMILES | ELG1 DNA repair | DT40 TDP1 CPT | Gal4-VP16 FLuc | RORgamma inh | IL-1B inflam inh | DT40 TDP1 no CPT
Cn1cccc1C(=O)N1CCN(c2cccc(C(F)(F)F)c2)CC1 | -14% | u | -10% | 7% | -13 | u
CC(NC(=O)/C(C#N)=C/c1ccc([N+](=O)[O-])o1)c1ccccc1 (stereo unspecified) | -26% | 0.65µM* | 2.5µM* | 5µM* | -105* | 0.73µM*
COc1ccc(/C=N/NC(=O)CC(=O)NC2CCCCC2)cc1 | -5% | 3% | -4% | -12% | 26 | -5%
CCOc1ccc(-c2cc(C(=O)Nc3ccc(F)cc3)[nH]n2)c(C)c1 | x | -11% | x | x | -7 | -5%
S=C(NCc1cccs1)Nc1ccccc1Cl | 1% | -11% | 14µM* | 13µM* | -1 | -29%
CN(C)CCNC(=O)c1ccc2c(=O)n(Cc3ccc(Cl)cc3)c(=S)[nH]c2c1 | u | 21µM* | u | u | -63* | 29µM*
CC1C(=O)N(Cc2cn(Cc3ccco3)nn2)CCS(=O)(=O)N1Cc1ccc(-c2ccc(F)nc2)cc1 (stereo unspecified) | x | -27% | x | x | -18 | u
COc1ccc(CN(C)C(=O)[C@H]2O[C@@H](n3ccc(N)nc3=O)[C@H](O)[C@@H]2O)cc1OC | x | 6% | x | x | 2 | 8%
CCOc1cccc(CNC(=O)c2ccc(N3CCCC3)c(NC(=O)NCc3ccc(F)cc3)c2)c1 | x | -14% | x | x | x | -29%
CCCCOC(=O)c1ccc(NC(=O)CC2NCCNC2=O)cc1 (stereo unspecified) | x | -4% | x | x | x | -4%
Cc1cc(NC(=O)C2CC2)ccc1NC(=O)c1cccs1 | 16% | -21% | -1% | 14% | u | -27%
Cc1cc(C)c(NC(=O)C2CCN(C(=O)N3CC(C)Oc4ccc(Cl)cc43)CC2)c(C)c1 (stereo unspecified) | x | u | x | x | x | 21µM*
CCCCCCCC/C=C\CCCCCCCC(=O)NCCCC(=O)O | x | x | -23% | 2% | x | x
Cc1cc(N(C)C)nc(Nc2ccccc2)n1 | 15µM* | -18% | x | x | -79* | u
Cc1ccc(NC(=O)C2=CC(c3ccc(C)cc3)=NS(=O)(=O)N2C)cc1 | -1% | u | -20% | u | 19 | u
Cc1c(NC(=O)C(C)n2cc([N+](=O)[O-])cn2)c(=O)n(-c2ccccc2)n1C (stereo unspecified) | -1% | -15% | 5% | 0% | 30 | -3%
O=C(Nc1ccccn1)C1CCCN(c2ncnc3c2nc2n3CCCCC2)C1 (stereo unspecified) | -27% | u | 7% | -4% | 66 | 15µM*
Cc1ccc(-c2nn3c(=O)cc(CN4CCN(C(=O)Nc5cc(Cl)ccc5C)CC4)nc3s2)cc1 | x | u | x | x | x | -2%
CCCCCN(C(=O)COC(=O)c1ccc(C)cc1)c1c(N)n(CCCC)c(=O)[nH]c1=O | -9% | -1% | x | x | u | 1%
CCCC(=O)N(c1ccc2oc(C)c(C(C)=O)c2c1)S(=O)(=O)c1ccc(C(=O)O)cc1 | -9% | -12% | 2% | -21% | 8 | u
CC1CN(C(=O)c2cccc(S(=O)(=O)N3CCN(c4ccc(F)cc4)CC3)c2)CC(C)O1 (stereo unspecified) | -16% | 26µM* | -29% | u | 5 | u
Cc1ccc(CN(C)C(=O)COC(=O)CSc2ccc([N+](=O)[O-])cc2)cc1 | 3% | u | x | x | 4 | 16µM*
Cn1c(-c2cccc([N+](=O)[O-])c2)[n+](C)c2ccccc21 | u | 7.3µM* | 5% | -11% | 54 | 3.3µM*
CC1(C(=O)Nc2ccc(Cl)c(Cl)c2)CCN1C(=O)CCC1CCCC1 (stereo unspecified) | x | 23µM* | x | x | 4 | 23µM*
Cc1cc(SCC(=O)Nc2ccccc2)n2ncc(-c3ccccc3)c2n1 | -27% | u | -6% | -33% | -55* | -56%
SMILES | ELG1 DNA repair | DT40 TDP1 CPT | Gal4-VP16 FLuc | RORgamma inh | IL-1B inflam inh | DT40 TDP1 no CPT
CCc1ccc(OCCCC(=O)NCc2ccccc2)cc1 | -5% | 29µM* | -5% | u | 6 | 21µM*
Cc1ccccc1N(C(=O)Cc1c[nH]c2ccccc12)C(C(=O)NC1CCCCC1)c1ccco1 (stereo unspecified) | u | 21µM* | -14% | 4% | -4 | 9.2µM*
Cc1ccc(NC(=O)CN2C(=O)NC3(CCc4ccccc43)C2=O)cc1S(=O)(=O)N1CCCCC1 (stereo unspecified) | u | u | x | x | -22 | u
Cc1ccccc1S(=O)(=O)Cc1ccc(C(=O)NCCCN2CCC(C)CC2)o1 | 0% | -9% | 13% | -4% | -3 | 25%
CSc1ncccc1C(=O)OCC(=O)Nc1nc(C)c(Cl)cc1Cl | 2% | -7% | x | x | 27 | -5%
O=C(CSc1ccc(Cl)cc1)N1N=CCC1c1ccccc1 (stereo unspecified) | 0% | u | -6% | 33% | -63* | u
CC(C)(C)OC(=O)N1CCC(CC2CC(c3ccc(Cl)cc3)=NO2)(C(=O)NCC2CCCCC2)CC1 (stereo unspecified) | 24% | 23µM* | -9% | 42% | -10 | 16µM*
O=C(COc1ccc(Br)cc1CO)N1CCCc2ccccc21 | -12% | -6% | -8% | -2% | -11 | 26µM*
Cc1ccc2nc(CSc3nc(C)ccc3C#N)[nH]c2c1 | u | 18µM* | 2µM* | 3.5µM* | u | 32µM*
COc1ccc(NC(=O)Nc2cccc3c2O[C@H](CN(C)Cc2ccc(-c4ccccc4)cc2)[C@@H](C)CN([C@H](C)CO)C3=O)cc1 | 15% | 8.2µM* | x | x | 57 | 12µM*
Cc1ccc2c(CNCCc3ccco3)c(C(=O)O)n(Cc3ccc(F)cc3)c2c1 | x | 21µM* | x | x | x | 26µM*
COc1ccc(Cc2noc(CN3CCC(c4ccncc4)CC3)n2)cc1OC | -14% | 21µM* | u | u | 43 | 23µM*
Oc1ccccc1N=Cc1c(O)ccc2oc3c(c12)CCCC3 | u | u | 10µM* | 3.2µM* | 26 | u
CC(C)=CC(=O)N1CCC(Oc2cccc(C(=O)NCc3ccccn3)c2)CC1 | x | -21% | x | x | -1 | u
CCc1ccc(Oc2c(C(F)(F)F)oc3c(CN4CCC(C)CC4)c(O)ccc3c2=O)cc1 | x | -16% | x | x | x | -25%
c1ccc(CNc2nc(N3CCN(Cc4ccccc4)CC3)nc3ccccc23)cc1 | u | u | 1% | -13% | x | 16µM*
CN(C)c1ccc(/C=C/c2ccnc3c(O)ccc(O)c23)cc1 | x | -18% | x | x | x | -12%
CCCNC(=O)CS(=O)(=O)Cc1nc(-c2cccc(OC)c2)oc1C | -14% | 1% | -2% | -21% | -1 | -19%
